Data: PubChem BioAssay AID686979 (National Center for Advancing Translational Sciences (NCATS), 2013)
About 50,000 (12%) of roughly 420,000 compounds were called active. Roughly 26% stayed inconclusive and do not appear here. This is one part of a sample in which actives are shown more often than they occur. Values without a mark were called inactive. Calls follow the shape of the dose curve; as a rule, active = well fitted inhibition curve with a large enough effect; inconclusive = small, poorly fitted or top-dose-only effect; inactive = flat fitted curve, though single readings scatter. Where a SMILES comes first, the peptide text is derived from it. [ ]: non-standard residue; d: D form. The star is where a group is joined. ξ: configuration not given here. Cbz = O=C(OCc1ccccc1)*; ξL = CC(C)CC(N)C(=O)O; ξP = O=C(O)C1CCCN1

Test: qHTS for Inhibitors of human tyrosyl-DNA phosphodiesterase 1 (TDP1): qHTS in cells in presence of CPT; also: nearly all actives have a fitted effect of over 55% in size
Conditions: chicken DT40 Tdp1-/-;hTDP1 cells + 20 nM CPT, ATP luminescence, 48 h; series mostly up to 46.2 µM; activity change, negative = growth inhibition: at the top concentration
Method in brief: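 Chicken DT40 Tdp1-/- cells complemented with human TDP1, 400 cells/well, exposed to compounds plus 20 nM camptothecin for at least 48 h at 37 C; viability read as ATP content by CellTiter-Glo luminescence.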
% is scaled to controls: 0 for no effect and ±100 for the full control effect; potency is read from the fitted curve at half-maximal effect.

SMILES | activity change, negative = growth inhibition | Potency
O=C(OCc1cn([C@@H]2C[C@H](c3ccc(Cl)cc3)N(Cc3cccs3)C[C@H]2O)nn1)c1ccccc1 | -3.26% | –
COc1ccc(C(=O)NC(=S)Nc2ccccc2N2CCN(S(C)(=O)=O)CC2)cc1OC | – | 12.6 µM (active)
Cc1cc(NC(=O)CSc2nc3ccccc3n2CC(C)C)no1 | 0.712% | –
O=C(CSC1CC(=O)N(CCc2ccccc2)C1=O)Nc1ccc(Cl)cc1 (centres undefined) | -10.4% | –
O=c1c2ccccc2nc2n1C(CSCc1ccccc1)CS2 (centres undefined) | – | 8.2 µM (active)
N=c1n(Cc2ccc(Cl)cc2)c2ccccc2n1CC(O)c1ccco1 (centres undefined) | – | 7.31 µM (active)
O=C(CCc1cn(Cc2ccc(F)cc2)c2ccccc12)NC1CCCCC1 | -10.8% | –
COc1ccc(C(CNC(=O)c2cc3c(s2)CCCC3)N2CCOCC2)cc1 (centres undefined) | -14.5% | –
COc1cccc(NC(=O)N(C)C[C@@H]2Oc3ncc(Br)cc3C(=O)N([C@@H](C)CO)C[C@H]2C)c1 | -4.55% | –
Cc1c(Br)cc(C(=O)N2CCCCCC2)c(C)c1C | -29.8% | –
COc1cccc(-n2c(SCC(=O)c3c[nH]c4ccccc34)nc3ccccc3c2=O)c1 | – | 20.6 µM (active)
CC1CCCCC1NC(=O)CN1CCC(O)(c2ccc3c(c2)OCO3)CC1 (centres undefined) | -38.1% | –
COc1cc(SC#N)ccc1N=Cc1c(C)[nH]n(-c2ccc(C)cc2)c1=O | – | 2.59 µM (active)
CCCNC(=O)c1cnc(-c2ccccc2)nc1-c1ccccc1 | -2.24% | –
COC(=O)c1sccc1-n1cccc1C(=O)C(=O)N1CCCCC1 | -5.51% | –
Cc1cc(NC(=O)Nc2ccc(Cl)cc2)n(-c2ccccc2)n1 | 1.8% | –
COc1ccc(-c2nc3nc(C)cc(C)n3c2Nc2c(C)cccc2C)cc1 | – | 16.4 µM (active)
COc1ccc(-c2oc3ncnc(NCCCO)c3c2-c2ccc(OC)cc2)cc1 | – | 20.6 µM (active)
COc1ccc(C(=O)NC(Cc2ccc(OC(=O)c3ccc(OC)cc3)cc2)C(=O)O)cc1 (centres undefined) | -1.18% | –
CCCN1C2CCCC1CC(NC(=O)c1cccc(OC)c1)C2 (centres undefined) | -5.4% | –
O=C(COC(=O)c1ccc(S(=O)(=O)N2CCCCCC2)cc1)Nc1ccccc1C(F)(F)F | 4.84% | –
S=C(NCC1CCCO1)N1CCN(c2ccc(Cl)c(Cl)c2)CC1 (centres undefined) | – | 20.6 µM (active)
CN(C1CCS(=O)(=O)C1)S(=O)(=O)c1ccc2ccccc2c1 (centres undefined) | -5.3% | –
CCCn1c2ccccc2c2cnn(CC(=O)NCC3CCN(Cc4ccc(C)cc4)CC3)c(=O)c21 | – | 20.6 µM (active)
O=C(C1CC(=O)N(c2ccc(Br)cc2)C1)N1CCCC1 (centres undefined) | -5.65% | –

SMILES | activity change, negative = growth inhibition | Potency
CS(=O)(=O)NC(=O)CCC/C=C\C[C@H]1C(=O)C[C@@H](O)[C@@H]1/C=C/[C@H](O)COc1ccccc1 | -5.58% | –
O=C(c1ccco1)N1CCN(CCOc2ccccc2)CC1 | -1.14% | –
Cc1cc(S(=O)(=O)N2CCOCC2)ccc1OCC(=O)Nc1cccc(C(F)(F)F)c1 | -10.3% | –
O=C(NNC(=S)NC1CCCCC1)c1ccccc1Cl | -16.4% | –
C=CC(=O)Nc1ccc(Nc2ccnc(Nc3ccc(N4CCN(C)CC4)cc3)n2)cc1 | – | 9.2 µM (active)
COCCNC(=O)c1ccccc1NS(=O)(=O)c1ccc(C)c([N+](=O)[O-])c1 | -3.71% | –
CC(C)CC(NC(=O)C1CCCN1C(=O)[C@@H](C)NC(=O)OCc1ccccc1)C(=O)NCC(N)=O (some centres undefined) (Cbz-[dA][ξP][ξL]G-NH2) | 11.9% | –
COc1ccc(C)cc1N(C(=O)Cn1nnc(-c2ccc(C)o2)n1)C(C(=O)NC1CCCC1)c1ccncc1 (centres undefined) | 12.6% | –
O=C(c1cc(=O)c2ccccc2o1)N1CCN(c2ccccc2)CC1 | 0.696% | –
COc1ccc(O)c(C(=O)c2cnc3c(c2)c(-c2ccc(F)cc2)c(C#N)c(=O)n3C)c1 | -34.5% | –
CCn1c(SCC(=O)NC2=NCCS2)nnc1C(C)NC(=O)c1ccccc1F (centres undefined) | 6.99% | –
Cc1ccc(C(=O)O)c(NC=O)c1OCc1ccccc1 | 20.1% | –
O=[N+]([O-])c1ccc(F)cc1Oc1nc(-c2cccnc2)nc2ccccc12 | – | 18.4 µM (active)
CSc1ccc(/C=N/NC(=O)c2cccc(Cl)c2)cc1 | 2.7% | –
CCOc1ccc(C(CC(=O)O)NC(=O)Cc2ccccc2)cc1OC (centres undefined) | 9.07% | –
O=C1NC(=O)C(c2ccc(Cl)cc2)N1 (centres undefined) | -9.04% | –
COc1cc(OC)c(C2=NOC(C(=O)Nc3c(C)n(C)n(-c4ccccc4)c3=O)C2)cc1Cl (centres undefined) | -4.68% | –
Cc1cccc2c(=O)cc(CSc3ccccc3NC(=O)C(C)C)[nH]c12 | -5.53% | –
COc1cc(NC(=O)c2cc3ccc4cccnc4c3[nH]2)cc(OC)c1OC | 3.24% | –
COc1ccc(-c2nc3n(c(=O)c2C#N)CCS3)c(OC)c1 | 1.35% | –
COc1ccc(Nc2cc(C)nc(-n3nc(C)cc3C)n2)cc1 | – | 0.517 µM (active)
C=CCc1ccccc1OCC(=O)N/N=C/c1ccccc1OCC | -13.5% | –
O=C(Cc1ccc(NC(=O)C2CCCN(C(=O)C3CCCCC3)C2)cc1)Nc1cccc(C(=O)N2CCCCC2)c1 (centres undefined) | -13% | –
O=C(NNC(=O)c1cnccc1C(F)(F)F)c1ccc(Cl)cc1 | -1.63% | –
Cc1c(C=O)c2ccccc2n1CC(=O)O | -0.794% | –

SMILES | activity change, negative = growth inhibition | Potency
CC1CN(C(=O)c2cccc(NS(=O)(=O)c3ccc(Br)cc3)c2)CC(C)O1 (centres undefined) | -18.9% | –
Cc1nnc(SCC(=O)N2CCOCC2)[nH]c1=O | 24% | –
Cc1ccc(OCC(=O)Nc2ccc(S(=O)(=O)Nc3ccccn3)cc2)cc1 | -5.79% | –
CC(=O)Nc1c2c(nn1-c1cccc(C)c1)CSC2 | -12.1% | –
CCC(=O)N1CCc2cc(S(=O)(=O)NC(C(=O)N3CCc4ccccc4C3)C(C)C)ccc21 (centres undefined) | -21.2% | –
COc1ccc2[nH]cc(CCN3C(=O)c4ccc(C(=O)O)cc4C3=O)c2c1 | -5.94% | –
Cc1ccccc1CNC(=O)C(=O)NCC(c1cccs1)S(=O)(=O)c1cccs1 (centres undefined) | – | 13 µM (active)
CCc1cc2c(=O)c(-c3nc4ccccc4n3C)c(CCCC(=O)O)oc2cc1OC(=O)C(C)(C)C | 4.25% | –
CC(=O)N1CCc2cc(Br)cc(S(=O)(=O)CCC(=O)Nc3c(C)n(C)n(-c4ccccc4)c3=O)c21 | -6% | –
C/C(Nc1ccc2oc(=O)ccc2c1)=C1/C(=O)CC2[C@@H]1C2(C)C (some centres undefined) | 6.03% [at 9.04 µM] | –
O=C(NCCCCCCCCCNC(=O)C(F)(F)F)C(F)(F)F | -14.6% | –
O=c1cc(-c2ccccc2)n2c(SCc3ccccc3)nnc2[nH]1 | 10% | –
C=C1CCN([C@H](C(=O)NCc2cc(OC)c(OC)c(OC)c2)C(C)C)S(=O)(=O)c2ccccc21 | -1.11% | –
c1ccc(CC2CCN(c3nc4ccccc4n4cnnc34)CC2)cc1 | -8.49% | –
O=C(COC(=O)c1cccc(Cl)c1Cl)NC1CCCCCC1 | -6.28% | –
CC1CCCN(Cc2nc3c(c(=O)n(C)c(=O)n3C)n2CC(=O)c2ccccc2)C1 (centres undefined) | – | 23.1 µM (active)
O=C(Nc1ccc2c(c1)OCO2)c1ccc(N2C(=O)c3ccccc3C2=O)cc1 | -4.6% | –
COCCn1c(C)cc(C(=O)COC(=O)CNC(=O)c2ccco2)c1C | -17% | –
CCOC(=O)C1CCCN(S(=O)(=O)c2ccc(-n3cnnn3)c(C)c2)C1 (centres undefined) | -25.7% | –
CCc1nnc(NC(=O)C2CCCN2S(=O)(=O)c2ccccc2)s1 (centres undefined) | -10.1% | –
CCOC(=O)c1c(NC(=O)CNC2CCCc3ccccc32)sc(C(N)=O)c1C (centres undefined) | – | 23.1 µM (active)
CC(=O)Oc1ccc2c(=O)oc(-c3ccc([N+](=O)[O-])cc3)nc2c1 | -2.32% | –
CCc1cccc(C)c1N1C(=O)CN(Cc2ccccc2)C1=S | -2.8% | –
CCOc1ccc(N(C(=O)c2snc(C(N)=O)c2N)C(C(=O)NCC2CCCO2)c2c[nH]c3ccccc23)cc1 (centres undefined) | -75.3% | –
O=C(CN1CCc2ccccc21)NC(c1ccccc1)c1ccccc1 | -13.1% | –

SMILES | activity change, negative = growth inhibition | Potency
COc1cc(=O)[nH]c(=O)n1C(=O)Cc1ccccc1 | – | 13 µM (active)
CCOC(=O)C1CCN(c2c(Nc3cc(C)cc(C)c3)c(=O)c2=O)CC1 | – | 14.6 µM (active)
C=CCC1(CC=C)CCCN1C(=O)CC1C(=O)NCCN1Cc1ccccc1OC (centres undefined) | -23.7% | –
NC(=O)[C@H]1CC2(CC(c3cccc(NC(=O)[C@H]4CCC(=O)N4)c3)=NO2)CN1C(=O)c1ccccc1C(=O)c1ccccc1 (some centres undefined) | 0.837% | –
CCC(=O)Nc1ccc(C(=O)NNC(=O)c2ccc(Cl)cc2)cc1 | -2.54% | –
COc1ccc(NS(=O)(=O)c2ccc(Oc3c(C#N)cccc3C#N)cc2)cc1 | – | 10.3 µM (active)
COc1ccc2[nH]c(C(=O)N/N=C/c3cc(OC)c(OC)c(OC)c3)cc2c1 | -44.3% | –
Cc1ccc(F)cc1S(=O)(=O)Nc1cccc(C(=O)N2CCCC(C(N)=O)C2)c1 (centres undefined) | 13.4% | –
Cc1ccc(NC(=O)Cn2sc3ccccc3c2=O)cc1 | – | 4.61 µM (active)
O=C(O)CSc1nccc2ccccc12 | -1.02% | –
CCOC(=O)CCCN1CC(O)=C(c2nc3ccccc3s2)C1=N | -18.1% | –
O=C(CCNC(=O)c1ccccc1Cl)NCc1ccco1 | -9.02% | –
Cc1ccc2c(c1)C1CN(C)CCC1N2C(=S)Nc1ccc(OC(F)F)cc1 (centres undefined) | -1.44% | –
COc1ccc(OC)c(NC(=O)c2ccc3c(c2)C(=O)N(c2ccc(OC(C)=O)cc2)C3=O)c1 | 5.37% | –
COc1ccc2c(c1)c1nc3n(c(=O)c1n2CC(=O)Nc1ccccc1)CCS3 | 0.0881% | –
Cc1cc(C)cc(OCC(=O)Nc2ccc(S(=O)(=O)Nc3ccccn3)cc2)c1 | -11.1% | –
CN(Cc1ccccc1)C(=O)c1ccc(NC2=NC3CS(=O)(=O)CC3S2)cc1 (centres undefined) | 2.81% | –
c1ccc(Nc2nc(N3CCOCC3)c3ccccc3n2)cc1 | – | 20.6 µM (active)
Cn1c(=O)oc2cc(S(=O)(=O)CCC(=O)NCCc3ccc(Cl)cc3)ccc21 | -4.8% | –
COc1ccc(CCNC(=O)c2c(C)nn(-c3ccccc3)c2Cl)cc1 | -17.4% | –
CC1(C(=O)NNC(=S)NCC2CCCO2)CC1(Cl)Cl (centres undefined) | – | 18.4 µM (active)
CCc1ccccc1NC(=O)CSc1nnc(CCNC(=O)OC(C)(C)C)o1 | 4.67% | –
CCOn1c(SC(C)C)nc2ccccc2c1=O | -7.27% | –
CCOc1ccc(OCC)c(NC(=O)c2cc(C)nc3c2c(C)nn3-c2cccc(Cl)c2C)c1 | 3.56% | –
